Experimental data taken from publication PMC12136788.
Changes are numbered by the printed parent chain. In all, about 24,000 sequences were measured (“enrichment r”: median about 0.99, highest 2% from about 3.7 on). Shown is part of a subset that was picked to be rich in the highest values.

T1: UNK ZnF1-3 (human, UniProt Q9C0B0 31-174)
T1 sequence: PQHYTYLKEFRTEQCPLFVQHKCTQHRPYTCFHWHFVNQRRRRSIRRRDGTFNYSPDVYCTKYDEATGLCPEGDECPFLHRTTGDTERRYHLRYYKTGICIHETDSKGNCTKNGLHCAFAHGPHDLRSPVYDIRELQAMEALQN

B1: chr20:52835626:52835627:+_ENSG00000101132_ENST00000441080|hu_mus|FALSE|FALSE (ssRNA)
RNA: GGGAGUUCUACAGUCCGACGAUCUGCCUCGAGGUUUAUGUUGCUGCCAAAUUUCGCGUAUAGCUGCACCUUCAGGUCGGCUAACACCCGCUGGAUGGACGCCACUCUGGACUCUAAGGCAUCAAUCUCUUCUUGCAAAGUUUUCAACAGAGGAUUGAGCAUCA
B2: chr1:39494447:39494448:+_ENSG00000168653_ENST00000372967|hu_mus|hu_hu_hu_mus_False|48_48 (ssRNA)
RNA: GGGAGUUCUACAGUCCGACGAUCGCACCGAGCGGCGUUCUUAUAGGGCUGUUCUGCGCUUAGGAACAUAAAGUGCCGGUCCAGGCUAAGGCCGAACUUUUUCUGUAUGUCAAGGAAAGGCAUGGCUCUGCAGUGCCCUUGUCACAACAGAGGAUUGAGCAUCA
B3: chr2:131829505:131829506:-_ENSG00000152102_ENST00000409185|hu_mus|FALSE|FALSE (ssRNA)
RNA: GGGAGUUCUACAGUCCGACGAUCCGCUCCAGGGUACAUGUUAGGAGAAUAGGCAGGUGCUGCUGCAUAGCCCACAGGAAAACCAGCUGGAUAUCCAAUUCCUUUGGCAUUUGCAUAGGGAACGCCAGAAGACCCAGGGCUAUACAACAGAGGAUUGAGCAUCA
B4: chr17:65336665:65336666:-_ENSG00000197170_ENST00000356126|hu_mus|FALSE|FALSE (ssRNA)
RNA: GGGAGUUCUACAGUCCGACGAUCACACAUGUCCUGUUUUUAUUACUAUCACGUGGCUGUCAGGUGAAUAAAAACAAAUAGUAUGAACACACUCAAGGAAAGCUGAGACACAAACCUUUCUGUCUUCAGACUGAAAAAAUGUUUCAACAGAGGAUUGAGCAUCA
B5: chr10:33190432:33190433:-_ENSG00000150093_ENST00000302278|hu_mus|hu_hu_hu_mus_True|68_78 (ssRNA)
RNA: GGGAGUUCUACAGUCCGACGAUCUACAUUUUCCAAACCUGCAUGUGAAUAAAACCCUGGCAAUAUUGCCCUAAAGCUACCCUACUGUGACUAAGAUGCUGCUGCUGUGAGCUUGGUGUUGCAAAAUCCGCCUGAGUAGGAUUCCAACAGAGGAUUGAGCAUCA
B6: chr1:120316058:120316059:+_ENSMUSG00000064302_ENSMUST00000049404|mus_mus|FALSE|FALSE (ssRNA)
RNA: GGGAGUUCUACAGUCCGACGAUCCACCAUGUGUGUCUGAAGAGCAGCUGGUAGGAUAUUAAAAGUCCAAUUUAAAUAACUAGUAGGCAAUAAAGGAGAGAGUGGCGGAGUGAUGAUCUACAACUGGGUCUGAAAUACUUCAUACAACAGAGGAUUGAGCAUCA
B7: chr12:55960871:55960872:-_ENSMUSG00000062929_ENSMUST00000078124|mus_hu|FALSE|FALSE (ssRNA)
RNA: GGGAGUUCUACAGUCCGACGAUCUACUAAUGUUUAAGACUGCUAUUAUCAAUUCCUAUUCCAAUUCAAUUUGCAAAAUAUAUUCAGAAAUAGUAGGUGAAAUGACUGUUCCGAAACAUCAGAAGUAUCAUUAAACUUUUAAAGCAACAGAGGAUUGAGCAUCA
B8: chr10:123500321:123500322:-_ENSG00000107669_ENST00000369043|hu_mus|FALSE|FALSE (ssRNA)
RNA: GGGAGUUCUACAGUCCGACGAUCGAUAUGCUAAGAAACCACACAAAACUGGCAUUUGCAAAUGGAUAAAAAUAGGAUAGAUUGCUUGAAAGAAAACAUAAACAAUAAUUUUAUCUAAAUAAUUUUAAUUGAGUGACUAUAUUCCAACAGAGGAUUGAGCAUCA
B9: chr1:58468927:58468928:-_ENSMUSG00000026034_ENSMUST00000148330|mus_mus|mus_mus_mus_hu_False|98_108 (ssRNA)
RNA: GGGAGUUCUACAGUCCGACGAUCAAUCUAUAAUUACUGAAAGAUGUACCUUAGCUAUGUACUUAAUGAACCAAAUUACCCAAACAAAAUAAACAUGGCAAUAUAAAAAUGUUAAGAAUUUACAAAGCUGUACAAAAUAACUUACAACAGAGGAUUGAGCAUCA
B10: chr1:235506153:235506154:+_ENSG00000152904_ENST00000391855|hu_hu|FALSE|FALSE (ssRNA)
RNA: GGGAGUUCUACAGUCCGACGAUCCUACUCACCUAUUUACUGUUUCUGGAGAAUAACAAAUUUUUUAAAAGGUGGUAAGGCUAAAAGACAAAAAAAAGAUUAACUAAAAUAAGCUAUGAGGUCCAAUCAAGAAUGGCUUAACAUCAACAGAGGAUUGAGCAUCA
B11: chr10:62229464:62229465:-_ENSMUSG00000020074_ENSMUST00000020268|mus_hu|FALSE|FALSE (ssRNA)
RNA: GGGAGUUCUACAGUCCGACGAUCCAGCUGAAAUGGUCUUGACAAAGGGAAAGCAUCCACCCAUGUAAAUUGAGCAUCAAAAAAGUCACUAGGUAUAUACAAAUUUUGAUAACGGCGCCUUAGUUCCAUCAUGUCACAACUGGGCAACAGAGGAUUGAGCAUCA
B12: chrX:71549762:71549763:+_ENSMUSG00000019087_ENSMUST00000019231|mus_mus|mus_mus_mus_hu_False|78_78 (ssRNA)
RNA: GGGAGUUCUACAGUCCGACGAUCAAACCCGUGUACUUCUUAUUGUUAGCACAACAUUCCCCCCCAACGAUAACGACAGCCAAGCAGGACAGACAGUUAAGUAGUACUUCCACACUCCCAAACUCAGGGAGCCCUAUAACCUUACAACAGAGGAUUGAGCAUCA
B13: chr14:105707756:105707757:+_ENSMUSG00000053253_ENSMUST00000138283|mus_hu|motif|central (ssRNA)
RNA: GGGAGUUCUACAGUCCGACGAUCAUUUAUUUUUCUUAUAAAGGACAUUUGGUAUUCCCACAUUUUCUUAAAAUUUGUCCGGAAACAAAUUCUAUCUUUAACACUCACGUUUCUAAAUAUAUAUAUGUGUGUGUGUAUAUAUAUCAACAGAGGAUUGAGCAUCA
B14: chr10:62229464:62229465:-_ENSMUSG00000020074_ENSMUST00000020268|mus_mus|FALSE|FALSE (ssRNA)
RNA: B11 RNA with C27U, U69C, U93A, C99U, A102G, U105C
B15: chr2:121263671:121263672:+_ENSMUSG00000027248_ENSMUST00000028683|mus_mus|FALSE|FALSE (ssRNA)
RNA: GGGAGUUCUACAGUCCGACGAUCAAAACGACAGUAUAAAGGGGGCACAUUUAUUGUCACUGUUCCAAAUGUACAAAAAAAAUUAGAAAAUAACCCCCCAACUCAAUUCCCCCCACCCCCACAACAUUCUUCCCAACACAAAUACAACAGAGGAUUGAGCAUCA

target: T1, UNK ZnF1-3; experiment: nsRBNS (natural sequence RNA bind-n-seq); RBNS binding buffer (assumed for nsRBNS): 25 mM Tris pH 7.5, 150 mM KCl, 3 mM MgCl2, 0.01% Triton X-100, 500 ug/ml BSA, 20 U/ml SUPERase-In, 4 C; UNK is unkempt and MSI1 is Musashi-1; names of the RNAs are library labels; protein concentration not given here; high values mean tight binding

Row | Binder | binding signal [enrichment R]
1 | B1 | 0.762
2 | B2 | 0.888
3 | B3 | 0.945
4 | B4 | 1.19
5 | B5 | 1.15
6 | B6 | 2.28
7 | B7 | 0.797
8 | B8 | 5.07
9 | B9 | 1.97
10 | B10 | 5.06
11 | B11 | 6.32
12 | B12 | 1.31
13 | B13 | 0.913
14 | B14 | 3.38
15 | B15 | 5.9
